Measured values taken from PubChem BioAssay (NCI).
The panel holds about 79,000 compounds, 15% with a hit somewhere; the sample as a whole holds those more often. Activity calls are given as the source filed them. Rule as the data show it: active = growth inhibition above about 70%; inactive = the rest.

What was measured:
[1] = NCI Yeast Anticancer Drug Screen. Data for the rad52 strain (AID 147);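 also: 0% = growth of vehicle-treated control cultures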; details: S. cerevisiae rad52 mutant growth inhibition, active compounds read high
How it was run: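 Here a repair-compromised yeast strain receives each compound; its growth is then quantified and normalised to vehicle-only controls.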

[2] = NCI Yeast Anticancer Drug Screen. Data for the wt1 strain (AID 149);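 also: 0% = growth of vehicle-treated wt1 cultures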; details: S. cerevisiae wt1 strain (SPY 50644) growth inhibition, active compounds read high
How it was run: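 Compounds are added to wt1 yeast cultures. Growth is then measured. Inhibition is expressed relative to vehicle-treated controls.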

[3] = NCI Yeast Anticancer Drug Screen. Data for the rad50EPP+ strain (AID 151);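 also: 0% = growth of vehicle-treated control cultures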; details: S. cerevisiae rad50 mutant strain, active compounds read high
How it was run: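 Read-out is yeast growth inhibition relative to vehicle; cells used were the rad50EPP+ strain.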

[4] = NCI Yeast Anticancer Drug Screen. Data for the mgt1 strain (AID 153); details: S. cerevisiae mgt1 mutant growth inhibition, active compounds read high
How it was run: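 Measured: inhibition of mgt1 yeast growth by compound, normalized to vehicle-treated cultures.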

[5] = NCI Yeast Anticancer Drug Screen. Data for the rad50 strain (AID 155);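 also: 0% = growth of vehicle-only cultures of the same strain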; details: S. cerevisiae rad50 strain growth inhibition, active compounds read high
How it was run: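 Inhibition values express reduced yeast growth in compound-treated cultures relative to vehicle-treated controls.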

[6] = NCI Yeast Anticancer Drug Screen. Data for the mec2-1 strain (AID 157); details: S. cerevisiae mec2-1 strain, active compounds read high
How it was run: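 Using mec2-1 yeast: add compound, measure growth, express inhibition versus vehicle-treated cultures.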

[7] = NCI Yeast Anticancer Drug Screen. Data for the sgs1 mgt1 strain (AID 161);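 also: 0% = growth of cultures given vehicle only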; details: S. cerevisiae sgs1 mgt1 strain, active compounds read high
How it was run: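 Compounds are added to genetically altered yeast, and growth is compared with cultures given vehicle alone to give percent inhibition.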

[8] = NCI Yeast Anticancer Drug Screen. Data for the CLN2oe strain (AID 163);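 also: 0% = growth of vehicle-only control cultures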; details: S. cerevisiae CLN2oe strain, active compounds read high
How it was run: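 Whole-cell yeast growth assay. A strain engineered for altered cell-cycle control received compound, and inhibition relative to vehicle-treated cultures was recorded.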

[9] = NCI Yeast Anticancer Drug Screen. Data for the cln2 rad14 strain (AID 165);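 also: 0% = growth equal to vehicle treated cultures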; details: S. cerevisiae cln2 rad14 strain, active compounds read high
How it was run: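 Yeast strain cln2 rad14, bearing defects in cell cycle control and DNA repair, serves as the test system; values reflect growth inhibition compared with vehicle.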

[10] = NCI Yeast Anticancer Drug Screen. Data for the wt2 strain (AID 169);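 also: 0% = growth of vehicle-treated yeast cultures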; details: S. cerevisiae wt2 strain growth inhibition, active compounds read high
How it was run: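 Treated yeast vs. vehicle-treated yeast: growth inhibition determined.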

[11] = NCI Yeast Anticancer Drug Screen. Data for the mlh1 strain (AID 171);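 also: 0% = growth of vehicle-treated control cultures of the same strain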; details: S. cerevisiae mlh1 strain growth inhibition, active compounds read high
How it was run: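 A yeast strain with a defined genetic lesion serves as the test organism. Cultures receive compound or vehicle, and growth is measured.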

[12] = NCI Yeast Anticancer Drug Screen. Data for the sgs1 strain (AID 173);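 also: 0% = growth of vehicle-only control cultures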; details: S. cerevisiae sgs1 mutant, active compounds read high
How it was run: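 A genetically defined yeast mutant is incubated with the test compound, and its growth is compared to that of the same strain given vehicle.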

[13] = NCI Yeast Anticancer Drug Screen. Data for the mlh1 rad18 strain (AID 175); details: S. cerevisiae mlh1 rad18 strain growth inhibition, active compounds read high
How it was run: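 Steps: expose repair-defective yeast to compound; measure growth; express inhibition against vehicle-treated controls.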

[14] = NCI Yeast Anticancer Drug Screen. Data for the rad18 strain (AID 177); details: S. cerevisiae rad18 mutant growth inhibition, active compounds read high
How it was run: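 Measured value is growth inhibition of a yeast strain bearing a DNA repair alteration, referenced to vehicle-treated cells.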

[15] = at 5.0 µM (retest, dose inferred, filed as 0.5)
[16] = at 50.0 µM (retest, dose inferred, filed as 5.0)

Measured: growth inhibition

c1ccc2c(c1)sc1c3cnccc3ccc21
inactive: [1]; at 1.2 µM 11% | [1]; at 3.7 µM 41% | [1]; at 11.0 µM 62% | [2]; at 1.2 µM -1% | [2]; at 3.7 µM 14% | [2]; at 11.0 µM 23% | [2]; at 33.0 µM 22% | [2]; at 100.0 µM 23% | [3]; at 1.2 µM 36% | [3]; at 3.7 µM 46% | [3]; at 11.0 µM 55% | [3]; at 100.0 µM 65% | [4]; at 1.2 µM 1% | [4]; at 3.7 µM -1% | [4]; at 11.0 µM 0% | [4]; at 33.0 µM -3% | [4]; at 100.0 µM 3% | [5]; at 1.2 µM 12% | [5]; at 3.7 µM 36% | [5]; [15] 35% | [5]; at 11.0 µM 64% | [6]; at 1.2 µM 4% | [6]; at 3.7 µM 2% | [6]; [15] -34% | [6]; at 11.0 µM 3% | [6]; at 33.0 µM 8% | [6]; [16] -20% | [6]; at 50.0 µM 47.4% | [6]; at 100.0 µM 12% | [7]; [15] -55% | [7]; [16] -34% | [7]; at 50.0 µM 23.6% | [8]; at 1.2 µM 4% | [8]; at 3.7 µM 8% | [8]; at 11.0 µM 1% | [8]; at 33.0 µM 5% | [8]; at 100.0 µM 8% | [9]; [15] -39% | [9]; [16] -26% | [9]; at 50.0 µM 33% | [10]; at 1.2 µM 8% | [10]; at 3.7 µM 14% | [10]; at 11.0 µM 25% | [10]; at 33.0 µM 36% | [10]; at 100.0 µM 32% | [11]; at 1.2 µM -9% | [11]; at 3.7 µM -1% | [11]; at 11.0 µM 2% | [11]; at 33.0 µM 10% | [11]; at 100.0 µM 9% | [12]; at 1.2 µM -8% | [12]; at 3.7 µM -10% | [12]; at 11.0 µM 3% | [12]; at 33.0 µM 9% | [12]; at 100.0 µM 8% | [13]; [15] -171% | [13]; [16] -49% | [13]; at 50.0 µM 45.5% | [14]; at 1.2 µM -8% | [14]; at 3.7 µM 1% | [14]; at 11.0 µM -1% | [14]; at 33.0 µM -2% | [14]; at 100.0 µM 13%
active: [1]; at 33.0 µM 84% | [1]; at 100.0 µM 86% | [3]; at 33.0 µM 73% | [5]; at 33.0 µM 74% | [5]; [16] 74% | [5]; at 50.0 µM 94.3% | [5]; at 100.0 µM 73%
